# About 7,500 (2.1%) of roughly 360,000 compounds were called active. Inconclusive results (about 8%) are left out. Calls come from the whole dose curve; as a rule, active = well fitted cell-killing curve with a large enough effect; inconclusive = small, poorly fitted or top-dose-only effect, or effect the other way, or another doubt; inactive = no such curve, though single readings can be large or run the other way. Only a selection was taken, and actives are over-represented in it overall. Where a structure was tested more than once in an assay, its records may differ in their call.
# Assay: qHTS for induction of synthetic lethality in tumor cells producing 2HG: qHTS for the HT-1080-IDH1KD cell line;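 for activity, negative = toxicity: 0% = DMSO wells and -100% = cell-free medium wells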
# Settings: HT-1080 IDH1 knockdown viability, ATP luminescence, 48 h; series mostly up to 46.1 µM; activity, negative = toxicity: at the top concentration
# Summary of the method: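 Knockdown cells (IDH1KD HT-1080) received compounds 2 h after plating at 750 cells/well and were kept 48 h at 37 °C in 5% FBS RPMI. A CellTiter-Glo luminescence read gave % activity for curve fitting.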
# Potency is the fitted concentration of half-maximal effect.
Compound,Potency,"activity, negative = toxicity"
CC(C)(C)C1CCC(=O)N2CCC[C@]2(c2ccccc2)C1 (some centres undefined),,9.93% (inactive)
O=[N+]([O-])/C=C/c1ccc2c(ccn2Cc2ccccc2)c1,16.4 µM (active),
C[C@@H](NC(=O)OC(C)(C)C)c1nnc(S(=O)(=O)Cc2ccccc2)o1,18.4 µM (active),
CC(C)C[C@@H]1Cc2[nH][nH]c(=O)c2[C@H](CCc2ccccc2)O1,,-20% (inactive)
CC[C@]1(O)C[C@@H]2CN(CCc3c([nH]c4ccccc34)[C@@](C(=O)OC)(c3cc4c(cc3OC)N(C)[C@H]3[C@@](O)(C(=O)OC)[C@H](OC(C)=O)[C@]5(CC)C=CCN6CC[C@]43[C@@H]65)C2)C1,0.0366 µM (active),
O=C(COC(=O)c1ccc([N+](=O)[O-])cc1Cl)NC(=O)c1ccccc1,,9.43% (inactive)
O=C(CCCOc1ccc(Cl)cc1Cl)NNC(=O)C1CCC1,,-11.3% (inactive)
O=C(CCCn1c(=O)[nH]c2cc(Cl)ccc2c1=O)NCCN1CCN(c2ccccc2)CC1,,-1.58% (inactive)
Cc1ccccc1C(=O)N1CCN(c2ccc(NC(=O)c3cccs3)cc2)CC1,,-0.779% (inactive)
CCOc1cc(/C=N/NC(=O)c2ccncc2)cc(Br)c1O,,2.86% (inactive)
Cn1c(=O)c([N+](=O)[O-])c(Oc2ccccc2)c2ccccc21,23.1 µM (active),
CCC(C)(C)c1ccc(OCC(=O)N(C)C)c(C(C)(C)CC)c1,20.6 µM (active),
CCC(C)CN1C(=O)CN(S(C)(=O)=O)CC1(C)C(=O)Nc1ccc2c(c1)OCCO2 (centres undefined),,21.2% (inactive)
COc1ccc2c(c1)CCCO[C@]21O[C@H](CCO)C[C@H](O)[C@H]1O,,13% (inactive)
Cc1nn(-c2ccccc2)c(Cl)c1/C=N/NC(=O)c1nn(C)cc1[N+](=O)[O-],,-29.8% (inactive)
COC(=O)c1cn(CC(=O)NCc2cccs2)c2ccccc12,,-28% (inactive)
c1ccc(Cn2nnc3c(NCC4CC4)ncnc32)cc1,,1.82% (inactive)
COc1ccc(-c2nc(N)ncc2-c2ccc(Cl)cc2)c(O)c1,,-6.82% (inactive)
CCOC(=O)c1cc(-c2sc(NC(=O)c3ccccc3)nc2C)n(-c2ccc(Br)cc2)n1,,-4.35% (inactive)
CC1(Oc2cccc(F)c2)CCN(Cc2ccccc2OC(F)F)C1 (centres undefined),,15.1% (inactive)
CC(C)CCNC(=O)c1[nH]c(C(F)(F)F)nc1-c1ccccc1,,7.3% (inactive)
COc1ccc(OCCC(=O)c2ccc(OC)cc2)cc1,20.6 µM (active),
CC(OC(=O)c1cccnc1Cl)C(=O)NC1CCCCC1 (centres undefined),,-0.365% (inactive)
CC(CC(=O)O)C(=O)c1ccc(Cl)c([N+](=O)[O-])c1 (centres undefined),,2.94% (inactive)
CCN1CCN(c2ccc([N+](=O)[O-])cc2C(=O)c2ccc(Cl)cc2)CC1,23.1 µM (active),
O[C@H]1CN(Cc2cccs2)[C@@H](c2ccc(Cl)cc2)C[C@@H]1n1cc(C2CC2)nn1,,4.5% (inactive)
Cc1ccccc1S(=O)(=O)NC(=O)C1(C)CCN1C(=O)C1(c2ccccc2)CCCC1 (centres undefined),,0.534% (inactive)
CCc1nc2c(OCc3ccccc3)cccn2c1N(C)C(=O)c1ccco1,,6.84% (inactive)
OC(c1ccccc1)c1nc(/C=C/c2ccc(C(F)(F)F)cc2)cs1 (centres undefined),,-4.08% (inactive)

# From PubChem BioAssay AID686971 (National Center for Advancing Translational Sciences (NCATS), 2013)
